# GLD-1 TGE inh: GLD-1/TGE RNA complex disruptors, primary screen, biochemical, fluorescence polarization. Female germline-specific tumor suppressor gld-1 (Caenorhabditis elegans), Q17339. purified GLD-1 + fluorescein TGE RNA. inhibition, % at 5.96 µM. actives 0.44% (n = 320,000);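 active means percent inhibition above a per-plate cutoff, the plate mean of test compounds plus 3 SD, cut at about 30% in these data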
# E coli Lon inh: inhibitors of E. coli Lon protease, primary screen, biochemical, fluorescence polarization; actives 0.42% (n = 360,000); P0A9M0; inhibition, % at 7.94 µM; purified E. coli Lon protease; AID 602123, 2011; in the data active means inhibition above about 13%, passing the limit was not always enough
# EBV gp42 block: Epstein-Barr virus gp42 inhibitors, primary screen, biochemical, uHTS, fluorescence polarization | AID 1085, 2008 | inhibition, % (tested at 21.74 µM) | actives 0.42% (n = 220,000) | Fluorescence polarization binding assay, mP read-out; in the data active means inhibition above about 50%
# Target sequence (Q1HVG2 whole entry, looked up): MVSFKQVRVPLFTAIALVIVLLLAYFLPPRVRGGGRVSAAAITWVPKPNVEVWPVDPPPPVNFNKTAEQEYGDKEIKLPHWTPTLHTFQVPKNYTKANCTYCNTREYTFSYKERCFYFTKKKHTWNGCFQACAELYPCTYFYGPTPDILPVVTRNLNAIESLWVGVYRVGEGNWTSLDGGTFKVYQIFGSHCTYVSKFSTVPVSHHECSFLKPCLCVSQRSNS
# BCLXL inh: inhibitors of human Bcl-xL, primary screen, biochemical, fluorescence polarization, HTS. actives 0.7% (n = 320,000). inhibition, % at 10.9 µM. GST-Bcl-xL / FITC-Bim BH3 peptide fluorescence polarization. Bcl-2-like protein 1 (Homo sapiens), Q07817;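 active means inhibition above the mean of all tested compounds plus 3 SD, cutoff set per campaign, cut at about 30% in these data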;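 further: inhibitors lower millipolarization by displacing the labeled peptide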
# Target sequence (Q07817 whole entry, looked up): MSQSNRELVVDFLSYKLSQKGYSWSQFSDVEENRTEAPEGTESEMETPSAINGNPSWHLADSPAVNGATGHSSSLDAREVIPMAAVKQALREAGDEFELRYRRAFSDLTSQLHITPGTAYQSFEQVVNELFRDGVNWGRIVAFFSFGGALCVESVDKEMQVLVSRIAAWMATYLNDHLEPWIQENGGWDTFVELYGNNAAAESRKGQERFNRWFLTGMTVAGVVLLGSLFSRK
# MEX-5 binding: MEX-5 zinc finger RNA-binding disruptors – biochemical, C. elegans, fluorescence polarization, MLPCN library, primary screen | MEX-5/FITC-TCR2 RNA binding; active compounds read low | actives 0.38% (n = 300,000) | Zinc finger protein mex-5 (Caenorhabditis elegans), Q9XUB2 | activity score (negative = inhibition of binding), % at 10 µM;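 active means inhibition past about -25% in most replicates, and total fluorescence under double the plate's negative control median, limit read from the data; inconclusive means replicates evenly split on the limit, or fluorescence at least double controls; inactive means too little inhibition in most replicates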
# MCL1-BIM inh: inhibitors of MCL1 binding to BIM-BH3, primary screen, biochemical, fluorescence polarization. Induced myeloid leukemia cell differentiation protein Mcl-1 (Homo sapiens), Q07820. GST-MCL1 / FITC-Bim-BH3 fluorescence polarization. inhibition, % at 10.9 µM. actives 0.68% (n = 320,000). AID 2057, 2009;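 active means inhibition above the mean inhibition of all tested compounds plus 3 SD, set per campaign, cut at about 40% in these data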;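 further: higher means more loss of mP so more displacement of Bim peptide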
# A number is an active result; . = inactive; ? = inconclusive; / = no result shown. Most compounds without a hit are left out; they make up all but 1.5% or so of the library.
SMILES,GLD-1 TGE inh,E coli Lon inh,EBV gp42 block,BCLXL inh,MEX-5 binding,MCL1-BIM inh
CCN(CC)c1ccc2cc(S(=O)(=O)c3ccc(C)cc3)c(=O)oc2c1,.,.,142.0,.,-77.4,.
COc1cc(/C=C2/C(=O)NN(c3cccc(C)c3)C2=O)cc([N+](=O)[O-])c1O,.,.,.,.,-27,.
COc1ccc(C(C)=O)c2c(O)cccc12,.,.,.,.,.,.
Cc1coc2c(C)c3oc(=O)c(CCC(=O)N[C@@H](C)C(=O)N[C@@H](Cc4ccccc4)C(=O)O)c(C)c3cc12,.,.,/,.,.,.
C[C@@H]1Cc2c(O)c(O)cc(O)c2C(=O)O1,.,.,.,.,-44.8,.
CCOC(=O)C1=NNC(C(=O)c2ccc(Cl)cc2)C1c1ccc(OC)cc1 (stereo unspecified),.,.,82.2,.,.,.
CCN(CC)C(=O)c1[nH]cnc1C(=O)NCc1ccc(CNC(=O)OC(C)(C)C)cc1,.,.,/,.,/,.
Cc1ccc(C)c(NC(=O)CN(C)C(=O)c2ccc3c(=O)n4c(nc3c2)CCC4)c1,.,.,/,.,/,.
O=C(O)C1(c2ccccc2)CCN(S(=O)(=O)c2ccc(Br)cc2)CC1,.,.,/,.,.,.
COc1ccc(C(=O)NC2CCN(C(=O)NCc3ccccc3)CC2)cc1,.,.,/,.,.,.
COc1ccc(C(=O)N2C(=S)NC(=O)/C2=C\c2ccc(C)cc2)cc1,.,.,.,.,-28.0,.
CCNC(=O)/C(C#N)=C/c1c(N(Cc2ccccc2)Cc2ccccc2)nc2ccccn2c1=O,.,.,.,.,.,.
CC(C)CSC1=NSC2=NC(=O)/C(=C\c3coc4ccccc4c3=O)C(=N)N12,.,.,103.6,79.6,?,.
NC(=Nc1nc(-c2ccccn2)cc2ccccc12)c1ccccn1,/,.,/,/,/,/
COCCNC(=O)CSc1ccc(-c2nc3ccccc3[nH]2)cn1,.,.,/,61.4,.,.
Cc1ccc(/C=C2\Oc3c(ccc(O)c3CN3CCN(C)CC3)C2=O)cc1,.,.,.,46,?,42
Cc1nc2ccccc2nc1OCc1ccc([N+](=O)[O-])cc1,.,.,.,.,.,.
CC(=O)[C@H]1[C@@H]2C(=O)N(c3cccc(Cl)c3)C(=O)[C@@H]2[C@H]2c3ccccc3C=CN21,34,.,.,61,.,51
O=C(O)c1cnc2[nH]c3ccccc3n2c1=O,.,.,.,.,.,.
CC(=O)Nc1ccc(S(=O)(=O)NNC(=O)C(=O)NNc2ccccn2)cc1,.,.,.,.,-45.3,.
Cc1cc(Br)ccc1NC(=O)C1C2CCC(O2)C1C(=O)O (stereo unspecified),.,.,/,.,.,.
CCN(CC)c1ccc(/C=N/NC(=O)c2cccc(S(=O)(=O)Nc3ccccc3OC)c2)cc1,.,.,.,.,.,.
Cc1ccc2c(c1)C1C=CCC1C(C(=O)O)N2 (stereo unspecified),.,/,79,62,.,108
COc1cccc(OCCn2cc(C=O)c3ccccc32)c1,.,.,/,.,-27,.
O=C1S/C(=C/c2ccccc2)C(=O)N1CC(O)Cn1c2ccccc2c2ccccc21 (stereo unspecified),.,.,.,.,.,.
SMILES,GLD-1 TGE inh,E coli Lon inh,EBV gp42 block,BCLXL inh,MEX-5 binding,MCL1-BIM inh
Cc1ccc2nc3sc(C(=O)N4CCOCC4)c(N)c3cc2c1,.,.,.,.,-44.4,.
O=c1oc2ccc3ccccc3c2cc1-c1nc2ccccc2o1,.,.,/,.,-76,.
Cc1ccc(S(=O)(=O)NNC(=O)C(=O)NNc2ccccn2)cc1,.,.,.,.,.,.
CC(=O)[C@@H]1[C@@H]2C(=O)N(c3ccc(F)c(Cl)c3)C(=O)[C@@H]2C2c3ccccc3C=CN21 (stereo partly specified),.,/,.,36,.,.
Oc1ccc(-c2csc(Nc3ccccn3)n2)cc1O,.,.,/,.,-32,.
Cn1c(CNc2cccc(Cl)c2)nnc1SCC#N,.,.,.,.,.,.
Cc1cc(C(=O)NCc2ccco2)c2ccccc2n1,.,.,.,.,.,.
CC(C)C[C@@]12C(=O)N(c3cccc(F)c3)C(=O)N1[C@H](c1ccc(Cl)cc1)[C@@H]1C(=O)N(C3CCCCC3)C(=O)[C@@H]12,.,.,/,.,.,.
O=C1N=c2ccccc2=C1c1sc(Nc2ccc(O)cc2)nc1O,/,.,63,/,/,/

# Compound activity as filed in PubChem BioAssay.
